Test results reported in PubChem BioAssay AID449739 (Vanderbilt High Throughput Screening Facility, 2010).
Screen size: about 100,000 compounds; about 4,200 (4.2%) were called active.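 The calls were made as follows: active = single-dose well whose peak fluorescence ratio is a statistical outlier from its plate by either plate-standardised score or position-corrected B-score; inactive = the rest.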 The full list was thinned out, with actives kept by preference.

Biological target: Voltage-dependent T-type calcium channel subunit alpha-1H (Homo sapiens) (UniProt O95180)
Sequence (O95180 whole entry, looked up): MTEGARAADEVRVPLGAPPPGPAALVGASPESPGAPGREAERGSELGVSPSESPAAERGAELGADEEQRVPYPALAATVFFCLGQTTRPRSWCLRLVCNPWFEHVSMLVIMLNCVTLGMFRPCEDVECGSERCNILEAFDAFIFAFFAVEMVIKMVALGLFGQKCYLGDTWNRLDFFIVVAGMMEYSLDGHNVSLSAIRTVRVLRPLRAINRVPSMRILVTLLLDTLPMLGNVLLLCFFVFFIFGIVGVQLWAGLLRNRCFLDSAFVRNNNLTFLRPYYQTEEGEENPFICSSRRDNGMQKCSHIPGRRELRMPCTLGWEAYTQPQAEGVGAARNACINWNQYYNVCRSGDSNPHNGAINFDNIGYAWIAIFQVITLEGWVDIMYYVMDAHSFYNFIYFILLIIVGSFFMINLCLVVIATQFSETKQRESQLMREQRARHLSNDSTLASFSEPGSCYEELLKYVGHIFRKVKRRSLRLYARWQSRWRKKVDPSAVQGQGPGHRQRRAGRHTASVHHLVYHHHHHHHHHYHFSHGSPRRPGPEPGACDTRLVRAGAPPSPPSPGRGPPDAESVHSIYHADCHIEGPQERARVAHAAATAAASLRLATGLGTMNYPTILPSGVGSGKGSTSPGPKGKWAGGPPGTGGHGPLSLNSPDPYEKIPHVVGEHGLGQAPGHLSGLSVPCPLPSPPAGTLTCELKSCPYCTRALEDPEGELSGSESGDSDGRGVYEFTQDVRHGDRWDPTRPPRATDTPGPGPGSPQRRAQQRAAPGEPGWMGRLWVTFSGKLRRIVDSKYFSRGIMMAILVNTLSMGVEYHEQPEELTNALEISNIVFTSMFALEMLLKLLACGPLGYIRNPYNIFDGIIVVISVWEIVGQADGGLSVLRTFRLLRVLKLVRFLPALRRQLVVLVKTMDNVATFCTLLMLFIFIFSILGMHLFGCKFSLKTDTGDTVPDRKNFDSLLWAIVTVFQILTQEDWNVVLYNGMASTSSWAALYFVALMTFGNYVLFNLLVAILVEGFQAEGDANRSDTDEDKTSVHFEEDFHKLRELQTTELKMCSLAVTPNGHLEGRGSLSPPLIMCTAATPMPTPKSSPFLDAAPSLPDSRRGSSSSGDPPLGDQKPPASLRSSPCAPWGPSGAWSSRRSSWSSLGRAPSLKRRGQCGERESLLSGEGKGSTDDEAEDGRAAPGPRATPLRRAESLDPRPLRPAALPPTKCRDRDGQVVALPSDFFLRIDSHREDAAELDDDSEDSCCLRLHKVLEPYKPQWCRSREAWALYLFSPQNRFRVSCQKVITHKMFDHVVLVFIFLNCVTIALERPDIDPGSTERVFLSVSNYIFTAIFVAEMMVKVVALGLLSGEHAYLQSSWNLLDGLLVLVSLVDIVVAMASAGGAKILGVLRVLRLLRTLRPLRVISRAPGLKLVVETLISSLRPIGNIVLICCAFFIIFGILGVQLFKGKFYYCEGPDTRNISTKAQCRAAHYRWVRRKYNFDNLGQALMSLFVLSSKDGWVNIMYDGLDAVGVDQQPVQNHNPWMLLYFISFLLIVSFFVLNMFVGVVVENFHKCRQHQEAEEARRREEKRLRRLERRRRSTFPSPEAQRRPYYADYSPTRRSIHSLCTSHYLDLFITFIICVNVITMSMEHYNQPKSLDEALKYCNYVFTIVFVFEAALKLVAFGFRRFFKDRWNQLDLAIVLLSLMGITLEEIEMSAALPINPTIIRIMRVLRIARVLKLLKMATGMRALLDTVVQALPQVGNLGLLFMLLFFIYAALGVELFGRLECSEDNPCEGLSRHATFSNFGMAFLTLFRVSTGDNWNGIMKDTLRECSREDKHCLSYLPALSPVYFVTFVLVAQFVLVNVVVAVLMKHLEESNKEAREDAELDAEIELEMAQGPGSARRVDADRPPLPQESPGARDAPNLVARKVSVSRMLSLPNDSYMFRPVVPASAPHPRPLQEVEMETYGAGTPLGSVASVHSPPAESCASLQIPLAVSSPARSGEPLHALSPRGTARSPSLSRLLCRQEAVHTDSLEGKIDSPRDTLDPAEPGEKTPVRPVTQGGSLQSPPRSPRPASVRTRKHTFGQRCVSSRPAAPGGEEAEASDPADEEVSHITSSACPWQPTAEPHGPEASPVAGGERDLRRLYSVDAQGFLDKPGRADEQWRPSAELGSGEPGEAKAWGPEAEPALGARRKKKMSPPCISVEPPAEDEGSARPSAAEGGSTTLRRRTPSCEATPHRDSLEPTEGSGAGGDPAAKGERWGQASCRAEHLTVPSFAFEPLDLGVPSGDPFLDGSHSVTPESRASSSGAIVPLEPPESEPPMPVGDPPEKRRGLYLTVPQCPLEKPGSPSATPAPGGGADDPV
Assay: Cav3.2 calcium influx blockers – cell-based, Fluo-4 calcium fluorescence, FDSS, MLSMR library, primary screen (AID 449739)
Details: Cav3.2-expressing cells, at 10 µM, active compounds read low

Structure (SMILES)	B-score
Cc1ccc(N(CC(=O)Nc2cccc(N(C)S(C)(=O)=O)c2)S(C)(=O)=O)cc1	1.01 (inactive)
CC(=O)NC(Cc1c[nH]c2ccccc12)C(=O)O (stereo not given)	1.52 (inactive)
CCC(=O)Nc1ccc(C(=O)Nc2cc(C)on2)cc1	0.744 (inactive)
CC1CCN(c2nc3c(c(=O)[nH]c(=O)n3C)n2CCCc2ccccc2)CC1	-5.1 (active)
Cc1cc(C)cc(OCc2nnc(SCC(=O)Nc3ccccc3)o2)c1	0.346 (inactive)
Cc1ccccc1CSCCNC(=O)c1ccc(N(C)S(=O)(=O)c2ccccc2)cc1	-5.82 (active)
Cc1nn(-c2ccccn2)c2c1C(c1ccncc1)C1=C(CC(C)(C)CC1=O)N2 (stereo not given)	0.727 (inactive)
c1ccc(-c2ccnc3nc(-n4cccc4)nn23)cc1	0.354 (inactive)
Cc1cccc(C(=O)Nc2ccc(C(=O)/C=C/c3cccs3)cc2)c1	-1.78 (inactive)
CCOc1cccc(C(=O)Nc2cnn(Cc3ccccc3)c2)c1	-0.985 (inactive)
CSc1ccc(S(=O)(=O)NC2CCCCC2)cc1	-0.215 (inactive)
COc1cc(C(=O)N2CCN(C/C=C/c3ccccc3)CC2)cc(OC)c1C	-0.741 (inactive)
CCn1c(CSc2ncccn2)nnc1SCC(=O)N1c2ccccc2CC1C (stereo not given)	0.0736 (inactive)
O=C(CN1CCN(C(=O)c2ccco2)CC1)Nc1ccc2c(c1)OCO2	0.902 (inactive)
CCCCC1=CC2=CC(=O)C(C)(OC(=O)CC)C(=O)C2=CN1CCCOC(C)C (stereo not given)	0.761 (inactive)
O=C(O)C1CC=CCC1C(=O)Nc1ccccc1C(=O)N1CCN(c2ccccc2)CC1 (stereo not given)	0.0959 (inactive)
Cc1cc(-c2cccs2)nc(-n2cccc2)n1	0.352 (inactive)
COCOc1cc(O)c(C(=O)/C=C/c2ccc(OCOC)c(OCOC)c2)c(OCOC)c1	0.785 (inactive)
CCCCn1c(CCCNC(=O)CC)nc2ccccc21	1.14 (inactive)
CSc1nsc(SC)c1NC(=O)OC1CCCCC1	-4.23 (active)

Structure (SMILES)	B-score
Cc1ccccc1OC/C(O)=C(\C#N)c1nc2ccccc2[nH]1	-0.71 (inactive)
COc1ccc2c(c1)SC(C)CC2=O (stereo not given)	-0.0138 (inactive)
O=C(/C=C/c1cccs1)c1cc(Cl)ccc1OC(=O)N1CCOCC1	-1.17 (inactive)
COc1ccc(NC(=O)CC2COc3ccccc3O2)c(OC)c1 (stereo not given)	-0.874 (inactive)
COc1cccc(NC(=O)c2nn(C34CC5CC(CC(C5)C3)C4)cc2[N+](=O)[O-])c1	-4.14 (active)
COC(=O)C1=C(Nc2ccc(OC)cc2)C=C(C)C(C(=O)OC)C1c1ccc(C)cc1 (stereo not given)	-5.75 (active)
CCn1nc(C)c(NC(=O)/C=C/c2ccc(OC)c(COc3ccc(Br)cc3)c2)c1C	-3.94 (active)
O=C(Cn1c(=O)sc2ccccc21)Nc1ccc2c(c1)OCCO2	0.666 (inactive)
CCCSc1nc2c(c(=O)[nH]c(=O)n2C)n1CCc1ccccc1	-0.0804 (inactive)
N#CC1=C(N)N(c2ccc(F)cc2)C(=O)C1	-0.201 (inactive)
O=C(CCCCn1c(=O)[nH]c2ccccc2c1=O)NCc1ccc2c(c1)OCO2	-0.0333 (inactive)
N#Cc1c(C(F)(F)F)cc(-c2ccccc2)nc1SCC(=O)N1CCOCC1	1.07 (inactive)
COC(=O)CCCC1=CC2=CC(=O)C(C)(OC(=O)c3cccs3)C(=O)C2=CN1CC1CC1 (stereo not given)	1.17 (inactive)
CCO[C@H]1OC(C(=O)N2CCN(Cc3ccccc3)CC2)=C[C@@H](c2cn(C(C)=O)c3ccccc23)[C@@H]1CCCO	-1.16 (inactive)
COC(=O)c1ccc(NC(=O)Nc2ccc(C)cc2)cc1	0.0358 (inactive)
COc1ccc(-c2nc(CS(=O)CC(=O)N3CCc4ccccc4C3)c(C)o2)cc1 (stereo not given)	0.115 (inactive)
Cc1nc(C)c(-c2csc(NCCc3ccccc3)n2)s1	-6.45 (active)
O=c1c2ccccc2c(-c2ccc(F)cc2)nn1-c1ccc(C(F)(F)F)cc1	0.392 (inactive)
CC(C)CNC(=O)CC(c1ccccc1)c1c(O)ccc2ccccc12 (stereo not given)	-6.12 (active)
Cc1cnc(NC(=O)CSc2nnc(-c3ccccc3)n2Cc2ccccc2)s1	-2.37 (inactive)

Structure (SMILES)	B-score
Fc1ccccc1COc1ccccc1CNCc1ccncc1	0.584 (inactive)
NC(=O)C1=C[C@@H](c2ccc3c(c2)OCO3)C[C@@H](OCCCCO)O1	0.476 (inactive)
Cc1onc(-c2ccccc2Cl)c1C(=O)NCCn1ccc2ccccc21	-3.91 (active)
Nc1c(-c2cccc(Cl)c2)cnn1-c1cccc([N+](=O)[O-])c1	-4.85 (active)
O=C(Cc1ccc(-n2c(=O)c3sccc3n(Cc3ccc(F)cc3)c2=O)cc1)NCc1ccco1	-0.875 (inactive)
O=C(Nc1ccccc1)N1CCN(Cc2ccccc2)CC1	0.4 (inactive)
O=C(CCCOc1ccccc1)NCc1ccco1	-0.629 (inactive)
Cc1cc([N+](=O)[O-])ccc1NCc1cccc([N+](=O)[O-])c1	0.0686 (inactive)
COc1cccc(NC(=S)N(CCc2c(C)[nH]c3ccccc23)Cc2ccco2)c1	-2.67 (inactive)
Cc1nn(C)c(Oc2ccc(Cl)cc2)c1C=O	-0.0899 (inactive)
O=C1CCC(=O)N(O)CCCCCNC(=O)CCC(=O)N(O)CCCCCNC(=O)CCC(=O)N(O)CCCCCN1	0.127 (inactive)
CCC1(CC)Cc2ccccc2-c2nc3ccccc3c(=O)n21	-0.963 (inactive)
CN(c1ccc(C(=O)NCc2ccccn2)cc1)S(C)(=O)=O	0.091 (inactive)
CC(=O)N1CCN(C(=O)Nc2cccc(C(F)(F)F)c2)CC1	0.454 (inactive)
NC(=O)CSc1c[nH]c2ccccc12	0.666 (inactive)
NCCCC[C@@H]1NC(=O)[C@H](CCC(=O)O)NC(=O)c2cc([N+](=O)[O-])cc(I)c2NCC[C@@H](C(N)=O)NC1=O	0.612 (inactive)
O=C1CC2(CCCC2)Oc2ccc(Cl)cc21	-0.0281 (inactive)
O=C(Cn1cc(C(=O)c2cccs2)c2ccccc21)NCc1cccs1	-4.4 (active)
O=C(NCc1ccccc1)c1onc(CSc2ccncc2)c1C(=O)NCc1ccccc1	-0.591 (inactive)
COc1ccc(NC(=O)Cn2c(-c3ccc(OC)cc3)cn(-c3ccc(C)cc3)c2=O)cc1	-4.33 (active)
